These results are taken from PubChem BioAssay (Tox21).

Assay [1] has as its target Thyrotropin-releasing hormone receptor (Homo sapiens) (UniProt P34981). Briefly: qHTS assay to identify small molecule agonists of the thyrotropin-releasing hormone receptor (TRHR) signaling pathway (AID 1346891; calls by dose curve; also: series mostly up to about 58 µM). An outline of the steps: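 HEK293 cells expressing TRHR plated 18 h at 37 C/5% CO2, calcium dye-loaded 2 h at 37 C, then compound added (agonist mode); kinetic calcium fluorescence read 3 min at 1 s intervals; 15 concentrations in triplicate.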
In general terms: In qHTS, concentration-response curves come from the screen itself.

The nature of assay [2]: Human pregnane X receptor (PXR) small molecule agonists, qHTS cell viability counter screen (AID 1346977). Also: nearly all actives have a fitted effect of over 50% in size. An outline of the steps:
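PXR-Luc HepG2 cells (2,000/well, 5% charcoal-stripped FBS) preincubated 5 hr, then exposed to compounds 24 hr at 37 C. Viability read in the same wells by CellTiter-Fluor fluorescence, reagent added at 23 hr, 1 hr incubation.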

The nature of assay [3]: Caspase-3/7 induction in HepG2 cells by small molecules, qHTS assay (AID 1346978). Also: nearly all actives have a fitted effect of over 15% in size. An outline of the steps: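 Caspase-3/7 induction was measured by Caspase-Glo 3/7 luminescence (30 min, room temperature) after a 17 hr compound exposure of wild-type HepG2 cells seeded at 2,000 per well and pre-incubated 5 hr.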
The nature of assay [4]: Caspase-3/7 induction in CHO-K1 cells by small molecules, qHTS cell viability counter screen (AID 1346979). Also: nearly all actives have a fitted effect of over 35% in size. An outline of the steps: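 Wild-type CHO-K1 cells (1,500/well) treated with compound after 5 h plating; after 16 h at 37C, viability read as CellTiter-Fluor fluorescence following 1 h reagent incubation, in the same wells as the caspase read.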
Assay [5] has as its target Nuclear receptor subfamily 1 group I member 2 (Homo sapiens) (UniProt O75469). Briefly: Human pregnane X receptor (PXR) small molecule agonists, qHTS assay (AID 1346982). Also: nearly all actives have a fitted effect of over 35% in size. Also: potency is read from the fitted curve at half-maximal effect. Put shortly:
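Luminescence (ONE-Glo, 30 min RT) after 24 hr compound exposure of PXR-Luc HepG2 cells; cells rested 5 hr post-plating in 5% charcoal-stripped FBS medium.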

Assay [6] has as its target Cytochrome P450 2D6 (Homo sapiens) (UniProt P10635). Description: Cytochrome P450 Family 2 Subfamily D Member 6 (CYP2D6) small molecule antagonists: luciferase reporter qHTS assay (AID 1671196). Also: nearly all actives have a fitted effect of over 50% in size. Also: potency is read from the fitted curve at half-maximal effect. As to activity change, negative = inhibition: series mostly up to about 120 µM. An outline of the steps:
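Inhibition of CYP2D6 was gauged by loss of luminescence, since light produced tracks the luciferin generated from a proluciferin substrate. A 10 min room-temperature preincubation preceded 1 h NADPH-supported turnover.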
On the technique in general: A reporter such as luciferase makes a cellular process visible.

In assay [7] the target is Cytochrome P450 2C19 (Homo sapiens) (UniProt P33261). Description: Cytochrome P450 Family 2 Subfamily C Member 19 (CYP2C19) small molecule antagonists: luciferase reporter qHTS assay (AID 1671197). Also: nearly all actives have a fitted effect of over 65% in size. Also: potency is read from the fitted curve at half-maximal effect. As to activity change, negative = inhibition: series mostly up to about 120 µM. An outline of the steps: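 Inhibition of CYP2C19 was scored from loss of luminescence in a P450-Glo proluciferin substrate assay, NADPH-started and run 1 h at 37C, with ketoconazole as positive control.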

In assay [8] the target is Cytochrome P450 2C9 (Homo sapiens) (UniProt P11712). Briefly: Cytochrome P450 Family 2 Subfamily C Member 9 (CYP2C9) small molecule antagonists: luciferase reporter qHTS assay (AID 1671198). Also: nearly all actives have a fitted effect of over 50% in size. Also: potency is read from the fitted curve at half-maximal effect. As to activity change, negative = inhibition: series mostly up to about 120 µM. Put shortly: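 Enzyme-substrate mix preincubated with compound 10 min at room temperature; reaction started with NADPH regeneration solution, 1 h 37C. Luminescent luciferin product read after 20 min detection reagent.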

The target in assay [9] is Voltage-gated inwardly rectifying potassium channel KCNH2 (Homo sapiens) (UniProt Q12809). Description: Human Ether-a-go-go-Related Gene (hERG) channel small molecule antagonists: fluorescence cell-based qHTS assay (AID 1671200).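 Also: hERG-expressing U2OS cells given a thallium stimulus after FluxOR II dye loading; series mostly up to about 77 µM; nearly all actives have a fitted effect of over 50% in size.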 An outline of the steps: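 hERG-U2OS cells plated overnight at 37 C, loaded with FluxOR II dye 1 h at RT in dark; after 10 min, thallium stimulus added. Fluorescence (480/540 nm) read kinetically for 2 min at 1 s intervals.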

Assay [10] concerns the target Cytochrome P450 3A4 (Homo sapiens) (UniProt P08684). Briefly: Cytochrome P450 Family 3 Subfamily A Member 4 (CYP3A4) small molecule antagonists: luciferase reporter qHTS assay (AID 1671201). Also: nearly all actives have a fitted effect of over 50% in size. Also: potency is read from the fitted curve at half-maximal effect. As to activity change, negative = inhibition: series mostly up to about 120 µM. Put shortly: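 P450-Glo CYP3A4 luminescent assay: compounds preincubated 10 min at room temperature with enzyme and proluciferin substrate, NADPH regeneration added, 1 h room-temperature reaction, stopped with luciferin detection reagent; luminescence read after 20 min. Ketoconazole positive control.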

Assay [11] is described as follows: Caspase-3/7 induction in CHO-K1 cells by small molecules, qHTS assay (AID 1346980). Also: nearly all actives have a fitted effect of over 15% in size. Put shortly: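 Luminescent Caspase-Glo 3/7 read (30min, room temperature) quantified apoptosis induction. Cells were wild-type CHO-K1, treated with compound for 17hr at 37 C and 5% CO2.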
Assay [12] in a line: Caspase-3/7 induction in HepG2 cells by small molecules, qHTS cell viability counter screen (AID 1346981). Also: series mostly up to about 92 µM; nearly all actives have a fitted effect of over 30% in size. Put shortly: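 Counter screen for cytotoxicity: HepG2 exposed 16 hr to compounds, then CellTiter-Fluor viability signal (fluorescence, 1 hr reagent incubation).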
The target of assay [13] is Nuclear receptor subfamily 1 group I member 2 (Rattus norvegicus) (UniProt Q9R1A7). Description: Rat pregnane X receptor (rPXR) activation by small molecules, qHTS assay (AID 1346983). Also: nearly all actives have a fitted effect of over 20% in size. Particulars: rPXR luciferase reporter cells, One-Glo luminescence, 24 h; max activation: stronger effect = higher value. An outline of the steps: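 Luminescent readout (One-Glo luciferase, 30 min room temperature) followed 24 hr compound treatment at 37 C of rPXR cells plated 2,000 per well and preincubated 5hr; qHTS format with compounds delivered in DMSO.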

Assay [14] has as its target Nuclear receptor subfamily 1 group I member 2 (Homo sapiens) (UniProt O75469). Description: CYP3A4 induction through human pregnane X receptor (PXR) by small molecules, qHTS assay (AID 1346984). Also: nearly all actives have a fitted effect of over 40% in size. Put shortly: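 DPX-2 reporter cells; 24h cpd, 37C; Luciferin-IPA 3uM final x3h; One-Glo 30 min RT; lumi read.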
Assay [15] has the same target. Briefly: Human pregnane X receptor (PXR) activation by small molecules, qHTS assay (AID 1346985). Also: nearly all actives have a fitted effect of over 40% in size. An outline of the steps: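 DPX-2 cells (HepG2 co-transfected with a PXR response element and a CYP3A4-promoter luciferase construct) were seeded at 2,000 per well, rested 5 hr at 37C, then exposed to DMSO-dissolved compounds for 24 hr. Activation was read as luciferase luminescence.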

In assay [16] the target is Cytochrome P450 1A2 (Homo sapiens) (UniProt P05177). Description: Cytochrome P450 Family 1 Subfamily A Member 2 (CYP1A2) small molecule antagonists: luciferase reporter qHTS assay (AID 1671199). Also: nearly all actives have a fitted effect of over 50% in size. Also: potency is read from the fitted curve at half-maximal effect. As to activity change, negative = inhibition: series mostly up to about 120 µM. An outline of the steps:
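Signal from luciferin formed by CYP1A2 from a proluciferin substrate is read as luminescence, expressed in relative luminescence units. Compounds sit with enzyme 10 min, NADPH-driven reaction runs 1 h, all at room temperature.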

Values without a mark were called inactive. Records with an inconclusive call do not appear. Activity calls are given as the source filed them. Unless noted, calls follow the shape of the dose curve; as a rule, active = well fitted curve in the direction sought with a large enough effect in the repeat runs; inconclusive = weak or mixed curves; inactive = no such curve, though single readings can be large; an effect the other way counts as inactive or inconclusive.
% is scaled to controls: 0 for no effect and ±100 for the full control effect.

Sequence of Cytochrome P450 2C19 (Homo sapiens) (P33261 whole entry, looked up): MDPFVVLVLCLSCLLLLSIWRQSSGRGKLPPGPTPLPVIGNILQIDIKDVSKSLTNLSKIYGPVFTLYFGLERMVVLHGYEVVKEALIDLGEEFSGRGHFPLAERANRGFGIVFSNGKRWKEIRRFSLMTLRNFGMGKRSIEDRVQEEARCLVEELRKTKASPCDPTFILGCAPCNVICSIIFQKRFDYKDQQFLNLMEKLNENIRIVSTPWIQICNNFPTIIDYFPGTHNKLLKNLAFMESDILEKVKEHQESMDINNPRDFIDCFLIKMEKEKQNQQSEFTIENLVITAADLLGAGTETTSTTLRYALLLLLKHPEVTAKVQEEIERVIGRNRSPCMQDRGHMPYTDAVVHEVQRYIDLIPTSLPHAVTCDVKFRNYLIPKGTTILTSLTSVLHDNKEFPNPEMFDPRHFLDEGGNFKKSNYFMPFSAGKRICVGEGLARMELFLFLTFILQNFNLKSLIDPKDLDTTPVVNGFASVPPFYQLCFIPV
Sequence of Voltage-gated inwardly rectifying potassium channel KCNH2 (Homo sapiens) (Q12809 whole entry, looked up): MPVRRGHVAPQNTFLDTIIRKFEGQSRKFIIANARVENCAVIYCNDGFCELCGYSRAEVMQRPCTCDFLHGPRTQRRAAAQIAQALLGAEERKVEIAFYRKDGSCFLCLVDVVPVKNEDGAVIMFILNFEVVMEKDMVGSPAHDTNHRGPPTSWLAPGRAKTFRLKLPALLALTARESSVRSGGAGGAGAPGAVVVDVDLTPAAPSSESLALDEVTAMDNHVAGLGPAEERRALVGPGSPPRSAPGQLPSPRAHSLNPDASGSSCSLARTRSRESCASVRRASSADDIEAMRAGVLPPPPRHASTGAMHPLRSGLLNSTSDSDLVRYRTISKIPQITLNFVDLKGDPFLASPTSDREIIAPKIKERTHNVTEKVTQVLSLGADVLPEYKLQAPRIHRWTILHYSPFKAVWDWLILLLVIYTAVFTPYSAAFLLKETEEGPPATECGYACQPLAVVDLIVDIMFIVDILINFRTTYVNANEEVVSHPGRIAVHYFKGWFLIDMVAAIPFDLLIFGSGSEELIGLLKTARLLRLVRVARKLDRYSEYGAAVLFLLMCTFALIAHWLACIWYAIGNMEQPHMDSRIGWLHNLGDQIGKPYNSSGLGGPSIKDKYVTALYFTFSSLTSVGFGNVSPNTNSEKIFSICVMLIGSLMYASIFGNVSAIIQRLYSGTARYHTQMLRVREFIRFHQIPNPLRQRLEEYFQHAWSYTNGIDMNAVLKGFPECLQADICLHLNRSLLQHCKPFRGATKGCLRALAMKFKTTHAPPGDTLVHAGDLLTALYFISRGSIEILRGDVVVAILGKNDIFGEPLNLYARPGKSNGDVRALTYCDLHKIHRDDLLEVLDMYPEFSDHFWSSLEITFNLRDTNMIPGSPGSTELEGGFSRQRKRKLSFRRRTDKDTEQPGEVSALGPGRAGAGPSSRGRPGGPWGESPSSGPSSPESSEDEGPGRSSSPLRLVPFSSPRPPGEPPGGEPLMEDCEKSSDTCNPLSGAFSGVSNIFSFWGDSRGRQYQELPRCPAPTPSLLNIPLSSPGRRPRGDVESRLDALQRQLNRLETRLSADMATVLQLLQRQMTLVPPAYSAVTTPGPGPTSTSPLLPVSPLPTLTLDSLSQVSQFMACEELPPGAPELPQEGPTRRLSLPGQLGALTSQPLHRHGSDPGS
Sequence of Cytochrome P450 3A4 (Homo sapiens) (P08684 whole entry, looked up): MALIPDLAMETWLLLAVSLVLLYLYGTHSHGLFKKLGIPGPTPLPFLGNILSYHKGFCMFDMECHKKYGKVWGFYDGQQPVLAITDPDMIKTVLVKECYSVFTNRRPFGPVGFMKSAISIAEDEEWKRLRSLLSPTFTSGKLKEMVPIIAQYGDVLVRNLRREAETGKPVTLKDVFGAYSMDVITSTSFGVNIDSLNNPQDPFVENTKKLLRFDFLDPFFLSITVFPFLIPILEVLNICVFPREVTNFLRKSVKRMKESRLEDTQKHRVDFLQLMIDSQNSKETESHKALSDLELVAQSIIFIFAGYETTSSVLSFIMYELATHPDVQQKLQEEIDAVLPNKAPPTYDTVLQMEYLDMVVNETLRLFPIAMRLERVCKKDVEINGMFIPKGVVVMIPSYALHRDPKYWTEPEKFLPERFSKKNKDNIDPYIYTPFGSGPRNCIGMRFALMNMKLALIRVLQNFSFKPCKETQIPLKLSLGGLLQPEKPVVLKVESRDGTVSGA
Sequence of Cytochrome P450 1A2 (Homo sapiens) (P05177 whole entry, looked up): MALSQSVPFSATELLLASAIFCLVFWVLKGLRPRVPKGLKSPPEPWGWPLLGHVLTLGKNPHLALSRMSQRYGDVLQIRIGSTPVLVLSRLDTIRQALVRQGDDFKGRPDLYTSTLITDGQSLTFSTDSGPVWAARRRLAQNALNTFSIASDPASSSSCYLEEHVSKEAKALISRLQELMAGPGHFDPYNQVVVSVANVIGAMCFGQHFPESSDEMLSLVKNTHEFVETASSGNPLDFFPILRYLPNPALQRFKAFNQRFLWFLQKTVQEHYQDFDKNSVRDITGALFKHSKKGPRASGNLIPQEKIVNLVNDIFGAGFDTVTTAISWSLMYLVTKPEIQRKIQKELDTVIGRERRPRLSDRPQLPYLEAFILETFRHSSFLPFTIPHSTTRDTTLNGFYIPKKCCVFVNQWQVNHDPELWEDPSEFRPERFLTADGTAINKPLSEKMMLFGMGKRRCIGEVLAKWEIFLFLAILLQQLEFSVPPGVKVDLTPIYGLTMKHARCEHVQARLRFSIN
Sequence of Cytochrome P450 2C9 (Homo sapiens) (P11712 whole entry, looked up): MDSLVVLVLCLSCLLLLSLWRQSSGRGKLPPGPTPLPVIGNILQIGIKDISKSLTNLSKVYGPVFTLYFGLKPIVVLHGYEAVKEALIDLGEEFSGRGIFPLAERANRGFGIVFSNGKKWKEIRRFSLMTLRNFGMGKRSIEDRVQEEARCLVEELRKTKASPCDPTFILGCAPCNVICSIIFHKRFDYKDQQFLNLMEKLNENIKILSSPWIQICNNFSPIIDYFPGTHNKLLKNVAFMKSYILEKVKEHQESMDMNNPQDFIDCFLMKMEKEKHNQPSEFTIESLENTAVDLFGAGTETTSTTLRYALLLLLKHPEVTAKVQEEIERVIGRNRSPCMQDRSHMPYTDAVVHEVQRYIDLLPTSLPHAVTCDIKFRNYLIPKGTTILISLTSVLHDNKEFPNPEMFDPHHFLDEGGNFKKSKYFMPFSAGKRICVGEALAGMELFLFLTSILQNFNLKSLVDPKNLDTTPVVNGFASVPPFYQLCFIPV
Sequence of Nuclear receptor subfamily 1 group I member 2 (Homo sapiens) (O75469 whole entry, looked up): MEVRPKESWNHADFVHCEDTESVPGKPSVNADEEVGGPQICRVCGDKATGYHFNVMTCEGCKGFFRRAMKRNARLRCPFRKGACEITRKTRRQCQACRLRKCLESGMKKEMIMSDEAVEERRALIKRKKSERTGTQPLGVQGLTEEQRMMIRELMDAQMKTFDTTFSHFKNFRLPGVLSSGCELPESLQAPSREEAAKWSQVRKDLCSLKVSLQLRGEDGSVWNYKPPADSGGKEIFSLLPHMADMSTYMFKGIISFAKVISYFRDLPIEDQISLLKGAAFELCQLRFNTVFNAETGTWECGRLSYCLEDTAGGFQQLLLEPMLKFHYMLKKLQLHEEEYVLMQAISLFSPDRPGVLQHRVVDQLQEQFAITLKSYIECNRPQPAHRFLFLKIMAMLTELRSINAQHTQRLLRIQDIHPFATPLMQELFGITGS
Sequence of Cytochrome P450 2D6 (Homo sapiens) (P10635 whole entry, looked up): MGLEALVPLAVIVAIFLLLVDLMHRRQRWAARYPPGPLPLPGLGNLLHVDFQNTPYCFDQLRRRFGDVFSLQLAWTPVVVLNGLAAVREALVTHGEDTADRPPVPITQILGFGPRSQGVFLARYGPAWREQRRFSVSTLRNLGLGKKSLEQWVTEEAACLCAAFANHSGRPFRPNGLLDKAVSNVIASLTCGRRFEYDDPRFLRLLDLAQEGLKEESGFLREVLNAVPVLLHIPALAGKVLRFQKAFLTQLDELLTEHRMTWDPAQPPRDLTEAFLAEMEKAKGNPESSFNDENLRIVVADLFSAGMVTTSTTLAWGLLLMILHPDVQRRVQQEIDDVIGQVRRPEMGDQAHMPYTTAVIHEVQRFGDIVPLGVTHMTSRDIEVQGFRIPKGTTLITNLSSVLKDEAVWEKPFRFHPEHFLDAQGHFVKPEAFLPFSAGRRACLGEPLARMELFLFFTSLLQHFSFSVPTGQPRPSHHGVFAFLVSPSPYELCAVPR
Sequence of Nuclear receptor subfamily 1 group I member 2 (Rattus norvegicus) (Q9R1A7 whole entry, looked up): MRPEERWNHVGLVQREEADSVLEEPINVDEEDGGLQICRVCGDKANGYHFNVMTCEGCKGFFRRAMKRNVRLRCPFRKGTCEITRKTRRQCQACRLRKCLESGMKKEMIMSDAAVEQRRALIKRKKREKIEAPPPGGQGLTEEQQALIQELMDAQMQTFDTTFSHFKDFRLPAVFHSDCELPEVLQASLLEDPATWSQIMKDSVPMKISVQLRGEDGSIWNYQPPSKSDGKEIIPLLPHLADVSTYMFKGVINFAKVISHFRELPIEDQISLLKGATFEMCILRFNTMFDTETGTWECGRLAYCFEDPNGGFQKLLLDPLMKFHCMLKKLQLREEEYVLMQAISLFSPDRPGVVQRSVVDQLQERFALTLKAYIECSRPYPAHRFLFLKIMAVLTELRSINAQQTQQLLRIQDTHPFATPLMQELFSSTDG
Sequence of Thyrotropin-releasing hormone receptor (Homo sapiens) (P34981 whole entry, looked up): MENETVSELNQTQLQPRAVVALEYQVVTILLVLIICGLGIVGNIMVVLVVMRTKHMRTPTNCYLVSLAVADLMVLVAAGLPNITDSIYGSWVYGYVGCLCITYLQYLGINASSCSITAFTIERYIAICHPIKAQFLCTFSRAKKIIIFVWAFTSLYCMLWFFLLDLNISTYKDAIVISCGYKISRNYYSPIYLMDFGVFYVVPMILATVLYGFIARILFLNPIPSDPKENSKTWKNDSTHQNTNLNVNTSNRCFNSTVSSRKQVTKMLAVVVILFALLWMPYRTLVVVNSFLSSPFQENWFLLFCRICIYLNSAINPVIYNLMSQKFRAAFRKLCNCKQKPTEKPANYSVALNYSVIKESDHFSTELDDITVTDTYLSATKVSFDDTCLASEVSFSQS

Take `NC(=O)c1c(Cl)cccc1Cl`: the result in [1] and in assay [3] was inactive. The Potency result in assay [2], in [4], in assay [8] and in assay [9] was “inactive” each time. The Potency was 0.0611 µM (active) in [5], 31.7 µM (active) in assay [6], 20 µM (active) in [7] and 31.7 µM (active) in assay [10].
For `NC(CS)C(=O)O` (stereo not drawn), the Potency entry in assay [2], in assay [4], in assay [5], in assay [14], in [15] and in [6] was “inactive” in each case. The Potency result in assay [7], in assay [8], in [9] and in assay [10] was “inactive” throughout. Moreover, the molecule was called inactive in assay [3], in assay [11] and in assay [12]. The max activation in assay [13] is -0.0152%.
In the case of `C=C(C)C(=O)OCCCCCCCCCCCCCCCCCC`, the values for the activity change, negative = cytotoxicity in assay [2], in assay [4] and in assay [12] were -1.38% [at 19 µM], -0.104% [at 19 µM] and -0.0917% [at 19 µM], respectively. Further, the caspase activation in assay [3] is -1.69% [at 19 µM]. For the same molecule, the caspase-3/7 activation in assay [11] was 0.453% [at 19 µM]. The activation in assay [5] is -0.119% [at 19 µM]. Moreover, the activity change, negative = inhibition in assay [6] was 2.34% [at 23.6 µM]; in assay [7], -16.6% [at 23.6 µM]; in assay [8], -1.15% [at 23.6 µM]; in assay [9], -0.193% [at 15.8 µM]; in assay [10] it was 2.34% [at 23.6 µM]. Further, the Potency result in [16] is “inactive”.
On to `C1=C\CC/C=C\CC/C=C\CC/1`, for which the Potency result in [2], in assay [4], in assay [5], in assay [6], in [7] and in [9] was “inactive” in each case. For the same molecule, the Potency result in [10] was “inactive”. The result in assay [3], in assay [11] and in [12] was inactive.
Consider `CCCCCCOC(=O)c1ccccc1O`, for which the Potency result in assay [2], in [4], in [5], in [6], in assay [7] and in [8] was “inactive” each time. The Potency result in assay [10] is “inactive”. In addition, the result in [3], in [11] and in assay [12] was inactive.
As to `CC(C)(C)C(=O)/C=C/c1ccc(Cl)cc1`, the Potency result in [2], in assay [4], in assay [6] and in assay [10] was “inactive” in each case. For the same molecule, the molecule was classed as inactive in assay [3], in assay [11] and in assay [12]. Besides, the Potency in assay [5] was 54.5 µM (active); in assay [7], 7.96 µM (active); in assay [8], 63.3 µM (active); in assay [16], 22.4 µM (active).
Take `CCCc1ccc(N)cc1`: the Potency entry in assay [2], in assay [4], in assay [6] and in assay [9] was “inactive” in each case. Also, the molecule was classed as inactive in assay [3], in assay [11] and in [12]. Also, the Potency in [7] and in [16] was 35.6 µM (active) throughout.
As for `Cc1cc(C)cc(OCC2CNC(=O)O2)c1` (stereo not drawn), the Potency result in assay [2], in assay [4], in assay [5], in assay [14], in assay [15] and in assay [6] was “inactive” in each case. Besides, the Potency result in assay [7], in [8], in assay [9] and in assay [10] was “inactive” throughout. The molecule was classed as inactive in [3] and in [11]. The max activation in assay [13] was -2.51%.
In the case of `CC(C=O)Cc1ccc(C(C)C)cc1` (stereo not drawn), the Potency result in assay [2], in assay [4], in assay [5], in [6], in assay [9] and in assay [10] was “inactive” in each case. Also, the molecule was called inactive in assay [3], in [11] and in assay [12]. In addition, the Potency in assay [7] was 50.2 µM (active).
As to `CC1=CC(C)C(C=O)C(C)C1` (stereo not drawn), the Potency entry in assay [2], in assay [4], in [5], in assay [6], in assay [7] and in assay [9] was “inactive” each time. For the same molecule, the Potency entry in assay [10] was “inactive”. Further, the result in [3], in assay [11] and in assay [12] was inactive.
Regarding `N[C@@H](CS)C(=O)O`, the Potency result in assay [2], in assay [4], in assay [5], in assay [16], in [9] and in [10] was “inactive” in each case. Moreover, the call in assay [3], in assay [11] and in [12] was inactive.
